Activity calls are given as the source filed them.
What was measured:
Albumin (Bos taurus) = Albumin (Bos taurus) (UniProt P02769); test: bovine serum albumin binders on microarray, profiling panel, artefact control for SMM control protein annotation, biochemical, small-molecule microarray, Alexa647 label, 635/667 nm fluorescence (AID 1118); conditions: BSA-A647 binding, fluorescence 635 nm, higher = more signal;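 also: score merges 667 nm emission intensity and signal-to-noise per printed compound spot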
Chain of Albumin (Bos taurus) (P02769 whole entry, looked up): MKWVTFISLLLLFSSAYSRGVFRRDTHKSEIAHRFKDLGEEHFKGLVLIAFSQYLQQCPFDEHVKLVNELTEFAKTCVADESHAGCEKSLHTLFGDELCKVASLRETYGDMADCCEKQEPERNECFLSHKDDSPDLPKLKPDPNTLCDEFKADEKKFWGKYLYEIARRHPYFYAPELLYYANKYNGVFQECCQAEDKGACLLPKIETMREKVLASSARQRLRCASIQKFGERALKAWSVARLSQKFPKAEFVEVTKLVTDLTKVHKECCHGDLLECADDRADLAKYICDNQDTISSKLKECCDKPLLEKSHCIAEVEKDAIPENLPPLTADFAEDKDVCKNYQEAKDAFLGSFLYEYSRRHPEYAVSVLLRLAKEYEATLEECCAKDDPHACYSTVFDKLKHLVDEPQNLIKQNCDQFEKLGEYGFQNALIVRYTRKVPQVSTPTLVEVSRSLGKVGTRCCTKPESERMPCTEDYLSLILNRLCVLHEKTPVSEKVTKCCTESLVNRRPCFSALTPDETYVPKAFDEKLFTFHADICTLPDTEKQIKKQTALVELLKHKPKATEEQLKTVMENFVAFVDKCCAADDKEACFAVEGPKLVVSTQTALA

[1] = small-molecule microarray binders of probe aXIP, primary screen, biochemical, NeuroSMM set, 635/667 nm fluorescence (AID 1119); conditions: higher = more signal, called active from +8 up or from −8 down;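 also: probe is the protein aXip251-270 applied at 1 µg/mL to compound-printed slides; binding of probe to printed compounds measured as 667 nm fluorescence plus signal to noise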
[2] = small-molecule binders of probe aNOTCH3, primary screen, biochemical, small-molecule microarray, 635/667 nm fluorescence (AID 1120); conditions: higher = more signal;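 also: probe is a biotin-tagged antibody raised against NOTCH3 rather than NOTCH3 protein; score merges spot fluorescence near 667 nm with spot signal to noise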
[3] = small-molecule binders of probe aNOTCH2, primary screen, biochemical, small-molecule microarray, 635/667 nm fluorescence (AID 1121); conditions: higher = more signal;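 also: score merges feature fluorescence read at 667 nm with its signal to noise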
[4] = biological target: Carbonic anhydrase 2 (Homo sapiens) (UniProt P00918); test: CAII small-molecule binders, profiling panel, biochemical, small-molecule microarray, Alexa647-labelled CAII (AID 1122); conditions: CAII-A647 binding fluorescence, higher = more signal
[5] = COS7 lysate on small-molecule microarray, probe aHis, 635 nm (AID 1123); conditions: COS7 cell lysate, fluorescence, higher = more signal;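 also: z-score combines 667nm fluorescence intensity with signal-to-noise per printed compound spot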
[6] = compound binding in COS7 lysate, probe aLAP1, primary screen, cell lysate, small-molecule microarray (AID 1124); conditions: probe aLAP1, fluorescence, higher = more signal;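 also: lysate comes from COS7 cells expressing LAP1 and is applied at 0.3 µg/mL; score merges spot fluorescence near 667 nm with signal-to-noise over triplicate slides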
Sam68 (KHDRBS1) = test: Sam68 small-molecule binders, primary screen, biochemical, small-molecule microarray, 635 nm fluorescence (AID 1125); conditions: small-molecule microarray binding, higher = more signal;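 also: score merges 667 nm channel intensity with signal to noise over triplicate slides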
[7] = tested on: Chordin-like protein 2 (CHRDL2); test: CHRDL2 small-molecule binders, primary screen, biochemical, small-molecule microarray, 635 nm fluorescence (AID 1126); conditions: small-molecule microarray binding, fluorescence 635 nm; higher = more signal;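 also: printed compound slides probed with Chrdl2 protein at 4 µg/mL for 1 h at 4 C; score merges 667 nm emission intensity with signal to noise over three replicate slides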
[8] = biological target: Concanavalin-A (Canavalia ensiformis) (UniProt P02866); test: ConA small-molecule binders, primary screen, artefact control for SMM control protein annotation, biochemical, small-molecule microarray, Alexa647 label, 635 nm (AID 1127); conditions: ConA-A647 binding fluorescence, higher = more signal;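 also: z combines 667 nm emission intensity with signal-to-noise across three replicate slides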
Chain of Concanavalin-A (Canavalia ensiformis) (P02866 whole entry, looked up): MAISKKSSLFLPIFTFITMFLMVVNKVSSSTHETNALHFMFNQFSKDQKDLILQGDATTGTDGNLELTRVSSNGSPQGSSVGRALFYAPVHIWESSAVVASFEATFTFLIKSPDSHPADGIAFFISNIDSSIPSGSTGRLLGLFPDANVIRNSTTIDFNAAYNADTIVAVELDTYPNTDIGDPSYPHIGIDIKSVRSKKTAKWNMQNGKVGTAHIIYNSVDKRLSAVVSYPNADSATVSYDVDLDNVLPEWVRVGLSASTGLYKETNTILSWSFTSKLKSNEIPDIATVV

[9] = anti-His antibody binders, primary screen, artefact control for SMM control protein annotation, biochemical, small-molecule microarray, 635 nm fluorescence (AID 1128); conditions: anti-His Alexa647 antibody binding, higher = more signal;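 also: score merges feature fluorescence with signal-to-noise for each printed compound spot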
[10] = tested on: Human papillomavirus type 1a E7 protein (residues 1-88); test: HPV1a E7 small-molecule binders, primary screen, biochemical, small-molecule microarray, residues 1-88, 635 nm (AID 1129); conditions: small-molecule microarray binding, fluorescence 635 nm; higher = more signal
[11] = biological target: Focal adhesion kinase 1 (Homo sapiens) (UniProt Q05397); test: small-molecule microarray binders of FAK, primary screen, biochemical, 635/667 nm fluorescence, BSA, DTT (AID 1130); conditions: PTK2 binding, 635 nm fluorescence, higher = more signal;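 also: composite of spot emission at 667 nm and signal to noise over triplicate slides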
Chain of Focal adhesion kinase 1 (Homo sapiens) (Q05397 whole entry, looked up): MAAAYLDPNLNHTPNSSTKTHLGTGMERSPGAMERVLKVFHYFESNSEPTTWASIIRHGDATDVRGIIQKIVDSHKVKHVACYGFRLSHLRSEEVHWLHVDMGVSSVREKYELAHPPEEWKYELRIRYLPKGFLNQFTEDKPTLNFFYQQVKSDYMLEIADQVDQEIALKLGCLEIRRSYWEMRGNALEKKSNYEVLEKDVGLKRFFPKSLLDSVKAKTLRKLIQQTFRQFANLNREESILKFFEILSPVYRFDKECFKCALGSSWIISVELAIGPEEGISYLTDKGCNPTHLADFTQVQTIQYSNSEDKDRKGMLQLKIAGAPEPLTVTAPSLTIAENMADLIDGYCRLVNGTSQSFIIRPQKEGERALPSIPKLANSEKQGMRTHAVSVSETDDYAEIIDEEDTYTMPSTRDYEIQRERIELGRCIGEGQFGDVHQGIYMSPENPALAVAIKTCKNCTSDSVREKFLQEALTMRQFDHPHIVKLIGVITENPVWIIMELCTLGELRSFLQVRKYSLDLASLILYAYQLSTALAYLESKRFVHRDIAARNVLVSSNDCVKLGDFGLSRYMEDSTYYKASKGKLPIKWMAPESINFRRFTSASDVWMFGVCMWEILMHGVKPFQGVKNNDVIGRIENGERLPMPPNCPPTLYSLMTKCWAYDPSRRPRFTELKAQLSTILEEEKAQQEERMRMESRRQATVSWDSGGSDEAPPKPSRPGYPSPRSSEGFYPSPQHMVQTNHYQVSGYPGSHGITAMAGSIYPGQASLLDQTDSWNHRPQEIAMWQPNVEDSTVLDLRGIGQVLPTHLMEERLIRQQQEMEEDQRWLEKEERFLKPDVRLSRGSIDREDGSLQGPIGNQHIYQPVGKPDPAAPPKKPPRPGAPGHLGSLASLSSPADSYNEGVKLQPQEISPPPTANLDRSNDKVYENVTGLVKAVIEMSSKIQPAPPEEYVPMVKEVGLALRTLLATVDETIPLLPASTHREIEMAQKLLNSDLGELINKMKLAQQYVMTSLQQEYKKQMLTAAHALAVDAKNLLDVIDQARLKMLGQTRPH

[12] = tested on: Fibrinogen (Alexa647-labelled); test: fibrinogen binders on compound microarrays, profiling panel, artefact control for SMM control-protein annotation, biochemical, small-molecule microarray, 635/667 nm fluorescence (AID 1131); conditions: fibrinogen-A647 binding fluorescence, higher = more signal;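 also: z-score merges 667 nm fluorescence with per-spot signal-to-noise over triplicate slides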
[13] = biological target: Follistatin (Homo sapiens) (UniProt P19883); test: follistatin binders on small-molecule microarrays, primary screen, biochemical, small-molecule microarray, 635/667 nm fluorescence (AID 1132); conditions: FST binding, 635 nm fluorescence, higher = more signal
Chain of Follistatin (Homo sapiens) (P19883 whole entry, looked up): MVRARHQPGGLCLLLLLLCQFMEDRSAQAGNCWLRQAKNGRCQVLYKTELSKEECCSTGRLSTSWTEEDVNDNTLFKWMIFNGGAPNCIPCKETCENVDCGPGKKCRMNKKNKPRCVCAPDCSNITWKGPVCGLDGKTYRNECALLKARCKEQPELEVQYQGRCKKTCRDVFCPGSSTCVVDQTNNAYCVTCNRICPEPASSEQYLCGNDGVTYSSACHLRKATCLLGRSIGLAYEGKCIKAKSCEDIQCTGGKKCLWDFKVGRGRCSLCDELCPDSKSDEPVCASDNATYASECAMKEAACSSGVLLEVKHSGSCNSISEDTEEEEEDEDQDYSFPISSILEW

[14] = biological target: Fibroblast growth factor 2 (Homo sapiens) (UniProt P09038); test: FGF2 binders on small-molecule microarrays, primary screen, biochemical, small-molecule microarray, 635/667 nm fluorescence (AID 1133); conditions: small-molecule microarray binding, FGF2, fluorescence 635/667; higher = more signal
Chain of Fibroblast growth factor 2 (Homo sapiens) (P09038 whole entry, looked up): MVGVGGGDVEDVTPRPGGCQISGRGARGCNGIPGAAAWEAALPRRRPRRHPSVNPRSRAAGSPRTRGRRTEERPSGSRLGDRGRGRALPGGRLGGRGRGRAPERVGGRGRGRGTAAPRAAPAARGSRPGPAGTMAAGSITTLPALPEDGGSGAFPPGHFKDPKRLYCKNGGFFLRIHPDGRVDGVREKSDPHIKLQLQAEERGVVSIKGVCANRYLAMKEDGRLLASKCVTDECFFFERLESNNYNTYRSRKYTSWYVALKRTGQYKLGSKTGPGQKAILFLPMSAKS

[15] = mitochondrial membrane potential change in A549 cells, profiling panel, cell-based, JC-1 fluorescence, basal, 24 h, 100 nL (AID 1138); conditions: higher = more signal;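 also: A549 lung adenocarcinoma cells under basal conditions with no added stimulus; test concentration not given here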
Lefty1 = Lefty1 binders on small-molecule microarrays, primary screen, biochemical, small-molecule microarray, 635/667 nm fluorescence (AID 1139); conditions: small-molecule microarray binding, fluorescence 635/667; higher = more signal
[16] = tested on: wheat germ agglutinin (Triticum aestivum), Alexa647-labelled; test: wheat germ agglutinin binders on compound microarrays, profiling panel, artefact control for SMM control-protein annotation, biochemical, small-molecule microarray, 635/667 nm fluorescence (AID 1140); conditions: WGA-A647 binding, 635 nm fluorescence, higher = more signal;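 also: score merges 667 nm feature emission with signal to noise over triplicate slides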
[17] = biological target: Luciferin 4-monooxygenase (Photinus pyralis) (UniProt P08659); test: firefly luciferase enzyme inhibitors, primary screen, biochemical, luminescence, purified enzyme, 2006 set (AID 1141); conditions: SteadyGlo luminescence, 30 min, higher = more signal, called active from +8 up or from −8 down;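 also: cell-free assay with purified firefly luciferase at 100 ng per well in PBS; test concentration not given here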
Chain of Luciferin 4-monooxygenase (Photinus pyralis) (P08659 whole entry, looked up): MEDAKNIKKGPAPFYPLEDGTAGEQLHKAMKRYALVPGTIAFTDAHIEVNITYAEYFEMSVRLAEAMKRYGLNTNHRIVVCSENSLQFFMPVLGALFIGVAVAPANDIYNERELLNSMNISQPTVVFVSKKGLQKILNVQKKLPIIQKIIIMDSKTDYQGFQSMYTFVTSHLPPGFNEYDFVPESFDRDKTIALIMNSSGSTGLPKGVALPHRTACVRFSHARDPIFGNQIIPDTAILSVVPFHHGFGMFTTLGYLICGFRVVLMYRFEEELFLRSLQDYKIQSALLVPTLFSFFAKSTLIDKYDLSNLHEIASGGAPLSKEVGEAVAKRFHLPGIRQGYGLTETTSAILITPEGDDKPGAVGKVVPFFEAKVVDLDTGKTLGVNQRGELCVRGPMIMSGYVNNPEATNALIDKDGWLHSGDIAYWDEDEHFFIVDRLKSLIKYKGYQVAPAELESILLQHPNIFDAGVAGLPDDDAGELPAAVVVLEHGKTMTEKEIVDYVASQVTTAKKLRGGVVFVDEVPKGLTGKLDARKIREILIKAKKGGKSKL

| Structure (SMILES) | composite z-score (Albumin (Bos taurus)) | composite Z-score [1] | composite z-score [2] | composite z-score [3] | composite z-score [4] | composite z-score [5] | composite z-score [6] | composite z-score (Sam68 (KHDRBS1)) | composite z-score [7] | composite z-score [8] | composite z-score [9] | composite z-score [10] | composite z-score [11] | composite z-score [12] | composite z-score [13] | composite z-score [14] | z-score [15] | composite z-score (Lefty1) | composite z-score [16] | z-score [17] |
| --- | --- | --- | --- | --- | --- | --- | --- | --- | --- | --- | --- | --- | --- | --- | --- | --- | --- | --- | --- | --- |
| CCOC(=O)NN=C1C[C@@H](O)[C@@H](O)[C@@H]2[C@@H]3C(=O)N(CC)C(=O)[C@@H]3CC[C@H]12 | 0.541 | -0.415 (inactive) | -0.0879 | -0.126 | 0.448 | 0.0053 | -0.0396 | -0.221 | 0.202 | 0.173 | 0.241 | -0.351 | 0.105 | 0.569 | -0.408 | 0.0278 | -0.00768 | 0.0358 | 0.195 | -0.557 (inactive) |
| CCOC(=O)[C@H](CC(C)C)NC(=O)CCC1CC(OC(=O)NCCc2ccc(F)cc2)CC2(CCCC(COC(=O)NCc3cccc(C(F)(F)F)c3)O2)O1 (stereo not given in full) | 0.386 | 1.35 (inactive) | -0.0003 | -0.117 | 0.475 | 0.953 | -0.0042 | 1.21 | 0.273 | 0.542 | 0.167 | 1.15 | 0.155 | 0.619 | 0.579 | 0.987 | -0.208 | 0.549 | 0.296 | 0.507 (inactive) |
| CCOC(=O)CCN1C(=O)[C@H]2[C@H]3[C@H](O)[C@H](O)CC(=NO[C@@H]4O[C@H](CO)[C@@H](O)[C@H](O)[C@H]4O)[C@H]3CC[C@H]2C1=O | 0.0221 | -0.048 (inactive) | -0.15 | -0.113 | 0.197 | 0.174 | -0.0363 | 0.201 | 0.52 | 0.487 | 0.919 | 0.544 | 0.068 | 0.551 | 0.0489 | 0.599 | -0.658 | 0.49 | -0.104 | 0.493 (inactive) |
| C[C@@H]1CC[C@H]2C(=O)OC(CN3C(=O)c4ccccc4C3=O)CN2[C@H]1c1ccc(Br)cc1 (stereo not given in full) | 0.808 | 0.372 (inactive) | -0.0984 | 0.178 | 0.305 | 0.787 | 0.376 | 0.438 | 0.333 | 0.781 | 0.194 | 0.731 | 0.246 | 0.377 | -0.145 | -0.204 | 0.0226 | 0.117 | 0.681 | -0.796 (inactive) |
| O=C1[C@H]2[C@H]3[C@H](O)[C@H](O)CC(=NOCc4ccccc4)[C@@H]3CC[C@H]2C(=O)N1c1cccc(Oc2ccccc2)c1 | 0.446 | 0.0894 (inactive) | -0.119 | -0.147 | 0.146 | 0.536 | 0.397 | 1.32 | 0.0204 | 0.335 | 0.695 | 0.452 | 0.0881 | 0.96 | 0.248 | 0.184 | 0.578 | 0.687 | 0.315 | 0.245 (inactive) |

Reference: PubChem BioAssay
